# Measured values taken from the supplement of paper PMC8728848.
# Shown is part of a subset that was picked to be rich in the strongest signals.
# B1: NPA (Narcissus pseudonarcissus), C0HM45 (protein)
# chain: DNILYSGETLSPGEFLNNGRYVFIMQEDCNLVLYDVDKPIWATNTGGLDRRCHLSMQSDGNLVVYSPRNNPIWASNTGGENGNYVCVLQKDRNVVIYGTARWATGTNIH
# Tests used:
# Assay in all cases: glycan array binding signal (z-score within array); higher = stronger binding
# Conditions in all cases: glycan notation: IUPAC condensed, linker removed
# [1] = biological target: Fuc(a1-2)Gal(b1-3)GlcNAc(b1-3)[Fuc(a1-2)Gal(b1-3)GlcNAc(b1-6)]GalNAc
# Procedure, shortened: (§1)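 Negative Z-scores can be read as non-binding. The Z-score is calculated within each array and then averaged across arrays of one protein sequence at different concentrations or buffers and across linkers. Arrays, 3228 in all, were curated from the Consortium for Functional Glycomics database and kept only where the protein sequence was available.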
# [2] = biological target: Fuc(a1-2)Gal(b1-3)GlcNAc(b1-3)[Neu5Ac(a2-6)Gal(b1-4)GlcNAc(b1-6)]Gal(b1-4)Glc
# Procedure, shortened: as §1
# [3] = biological target: Fuc(a1-2)[Gal(a1-3)]Gal(b1-4)GlcNAc
# Procedure, shortened: as §1
# [4] = biological target: Fuc(a1-2)[Gal(a1-3)]Gal(b1-4)GlcNAc(b1-2)Man
# Procedure, shortened: as §1
# [5] = biological target: Fuc(a1-3)[Gal(b1-4)]GlcNAc(b1-2)Man
# Procedure, shortened: as §1
# Gal(a1-3)Gal(b1-3)GlcNAc = biological target: Gal(a1-3)Gal(b1-3)GlcNAc
# Procedure, shortened: as §1
# [6] = biological target: Gal(a1-3)Gal(b1-4)GlcNAc(b1-2)Man(a1-3)[Gal(a1-3)Gal(b1-4)GlcNAc(b1-2)Man(a1-6)]Man(b1-4)GlcNAc(b1-4)GlcNAc
# Procedure, shortened: as §1
# [7] = biological target: Gal(a1-3)Gal(b1-4)[Fuc(a1-3)]GlcNAc(b1-2)Man(a1-3)[Gal(a1-3)Gal(b1-4)[Fuc(a1-3)]GlcNAc(b1-2)Man(a1-6)]Man(b1-4)GlcNAc(b1-4)GlcNAc
# Procedure, shortened: as §1
# Gal(a1-6)Glc = biological target: Gal(a1-6)Glc
# Procedure, shortened: as §1
# [8] = biological target: Gal(b1-3)GalNAc(b1-3)Gal(a1-4)Gal(b1-4)Glc
# Procedure, shortened: as §1
# [9] = biological target: Gal(b1-3)GlcNAc(b1-3)Gal(b1-3)GlcNAc
# Procedure, shortened: as §1
# [10] = biological target: Gal(b1-3)GlcNAc(b1-6)GalNAc
# Procedure, shortened: as §1
# [11] = biological target: Gal(b1-3)GlcNAc(b1-6)[Gal(b1-3)]GalNAc
# Procedure, shortened: as §1
# [12] = biological target: Gal(b1-4)GlcNAc(b1-2)Man(a1-3)[Gal(b1-4)GlcNAc(b1-2)Man(a1-6)]Man(b1-4)GlcNAc(b1-4)GlcNAc
# Procedure, shortened: as §1
# [13] = biological target: Gal(b1-4)GlcNAc(b1-2)Man(a1-3)[Gal(b1-4)GlcNAc(b1-2)Man(a1-6)][Gal(b1-4)GlcNAc(b1-4)]Man(b1-4)GlcNAc(b1-4)[Fuc(a1-6)]GlcNAc
# Procedure, shortened: as §1
# [14] = biological target: Gal(b1-4)GlcNAc(b1-2)Man(a1-3)[Man(a1-6)]Man(b1-4)GlcNAc(b1-4)GlcNAc
# Procedure, shortened: as §1
# [15] = biological target: Gal(b1-4)GlcNAc(b1-2)Man(a1-6)[Man(a1-3)]Man(b1-4)GlcNAc(b1-4)GlcNAc
# Procedure, shortened: as §1
# [16] = biological target: Gal(b1-4)GlcNAc(b1-2)[Gal(b1-4)GlcNAc(b1-6)]Man(a1-6)[GlcNAc(b1-4)][Gal(b1-4)GlcNAc(b1-2)[Gal(b1-4)GlcNAc(b1-4)]Man(a1-3)]Man(b1-4)GlcNAc(b1-4)[Fuc(a1-6)]GlcNAc
# Procedure, shortened: as §1
# [17] = biological target: Gal(b1-4)GlcNAc(b1-3)Gal(b1-4)GlcNAc(b1-2)Man(a1-3)[Gal(b1-4)GlcNAc(b1-3)Gal(b1-4)GlcNAc(b1-2)Man(a1-6)]Man(b1-4)GlcNAc(b1-4)GlcNAc
# Procedure, shortened: as §1
# [18] = biological target: Gal(b1-4)GlcNAc(b1-3)Gal(b1-4)GlcNAc(b1-2)[Gal(b1-4)GlcNAc(b1-3)Gal(b1-4)GlcNAc(b1-6)]Man(a1-6)[Gal(b1-4)GlcNAc(b1-3)Gal(b1-4)GlcNAc(b1-2)Man(a1-3)]Man(b1-4)GlcNAc(b1-4)GlcNAc
# Procedure, shortened: as §1
# [19] = biological target: Gal(b1-4)GlcNAc(b1-3)Gal(b1-4)[Fuc(a1-3)]GlcNAc(b1-3)Gal(b1-4)[Fuc(a1-3)]GlcNAc
# Procedure, shortened: as §1
# [20] = biological target: Gal(b1-4)GlcNAc(b1-3)[Gal(b1-4)GlcNAc(b1-6)]GalNAc
# Procedure, shortened: as §1
# [21] = biological target: Gal(b1-4)GlcNAc(b1-6)[Gal(b1-4)GlcNAc(b1-3)]GalNAc
# Procedure, shortened: as §1
# GalNAc(b1-3)GalNAc = biological target: GalNAc(b1-3)GalNAc
# Procedure, shortened: as §1
# GalNAc(b1-4)Gal(b1-4)Glc = biological target: GalNAc(b1-4)Gal(b1-4)Glc
# Procedure, shortened: as §1
# [22] = biological target: Glc(a1-4)Glc(a1-4)Glc(a1-4)Glc
# Procedure, shortened: as §1
# Glc(b1-4)Glc = biological target: Glc(b1-4)Glc
# Procedure, shortened: as §1
# GlcA(b1-3)Gal = biological target: GlcA(b1-3)Gal
# Procedure, shortened: as §1
# [23] = biological target: GlcNAc(a1-4)Gal(b1-3)GlcNAc
# Procedure, shortened: as §1
# [24] = biological target: GlcNAc(b1-2)[GlcNAc(b1-4)]Man(a1-3)[GlcNAc(b1-2)Man(a1-6)]Man(b1-4)GlcNAc(b1-4)GlcNAc
# Procedure, shortened: as §1
# [25] = biological target: GlcNAc(b1-3)[GlcNAc(b1-6)]GalNAc
# Procedure, shortened: as §1
# [26] = biological target: GlcNAc(b1-4)GlcNAc(b1-4)GlcNAc
# Procedure, shortened: as §1
# [27] = biological target: GlcNAc(b1-4)[GlcNAc(b1-6)]GalNAc
# Procedure, shortened: as §1
# [28] = biological target: Man(a1-2)Man(a1-2)Man(a1-3)Man
# Procedure, shortened: as §1
# [29] = biological target: Man(a1-2)Man(a1-3)[Man(a1-2)Man(a1-6)]Man(a1-6)[Man(a1-2)Man(a1-2)Man(a1-3)]Man(b1-4)GlcNAc(b1-4)GlcNAc
# Procedure, shortened: as §1
# [30] = biological target: Man(a1-2)Man(a1-3)[Man(a1-6)]Man(a1-6)[Man(a1-2)Man(a1-3)]Man(b1-4)GlcNAc(b1-4)GlcNAc
# Procedure, shortened: as §1
# [31] = biological target: Man(a1-2)Man(a1-6)[Man(a1-3)]Man(a1-6)[Man(a1-2)Man(a1-2)Man(a1-3)]Man(b1-4)GlcNAc(b1-4)GlcNAc
# Procedure, shortened: as §1
# Man(a1-3)[Man(a1-6)]Man = biological target: Man(a1-3)[Man(a1-6)]Man
# Procedure, shortened: as §1
# [32] = biological target: Man(a1-3)[Man(a1-6)]Man(a1-6)[Man(a1-2)Man(a1-3)]Man(b1-4)GlcNAc(b1-4)GlcNAc
# Procedure, shortened: as §1
# [33] = biological target: Man(a1-3)[Man(a1-6)]Man(a1-6)[Man(a1-3)]Man
# Procedure, shortened: as §1
# [34] = biological target: Man(a1-3)[Man(a1-6)]Man(a1-6)[Man(a1-3)]Man(b1-4)GlcNAc(b1-4)GlcNAc
# Procedure, shortened: as §1
# [35] = biological target: Man(a1-3)[Man(a1-6)]Man(b1-4)GlcNAc(b1-4)GlcNAc
# Procedure, shortened: as §1
# [36] = biological target: Man(a1-3)[Man(a1-6)]Man(b1-4)GlcNAc(b1-4)[Fuc(a1-6)]GlcNAc
# Procedure, shortened: as §1
# Man(b1-4)GlcNAc = biological target: Man(b1-4)GlcNAc
# Procedure, shortened: as §1
# [37] = biological target: Neu5Ac(a2-3)Gal(b1-3)GlcNAc(b1-2)Man
# Procedure, shortened: as §1
# [38] = biological target: Neu5Ac(a2-3)Gal(b1-3)GlcNAc(b1-3)Gal(b1-4)GlcNAc
# Procedure, shortened: as §1
# [39] = biological target: Neu5Ac(a2-3)Gal(b1-3)GlcNAc(b1-3)GalNAc
# Procedure, shortened: as §1
# [40] = biological target: Neu5Ac(a2-3)Gal(b1-3)GlcNAc6S
# Procedure, shortened: as §1
# [41] = biological target: Neu5Ac(a2-3)Gal(b1-4)GlcNAc
# Procedure, shortened: as §1
# [42] = biological target: Neu5Ac(a2-3)Gal(b1-4)GlcNAc(b1-3)Gal(b1-4)GlcNAc(b1-3)Gal(b1-4)GlcNAc
# Procedure, shortened: as §1
# [43] = biological target: Neu5Ac(a2-3)Gal(b1-4)[Fuc(a1-3)]GlcNAc(b1-3)Gal
# Procedure, shortened: as §1
# [44] = biological target: Neu5Ac(a2-3)Gal6S(b1-4)[Fuc(a1-3)]GlcNAc
# Procedure, shortened: as §1
# [45] = biological target: Neu5Ac(a2-6)Gal(b1-3)GlcNAc(b1-3)[Gal(b1-4)GlcNAc(b1-6)]Gal(b1-4)Glc
# Procedure, shortened: as §1
# [46] = biological target: Neu5Ac(a2-6)Gal(b1-4)GlcNAc(b1-2)Man(a1-6)[Man(a1-3)]Man(b1-4)GlcNAc(b1-4)GlcNAc
# Procedure, shortened: as §1
# [47] = biological target: Neu5Ac(a2-8)Neu5Ac(a2-8)Neu5Ac
# Procedure, shortened: as §1
# [48] = biological target: Neu5Ac(b2-6)Gal(b1-4)GlcNAc
# Procedure, shortened: as §1
# [49] = biological target: Neu5Gc(a2-8)Neu5Gc(a2-3)Gal(b1-4)GlcNAc(b1-3)Gal(b1-4)GlcNAc
# Procedure, shortened: as §1
binder,measurement,setting,value
B1,glycan array binding signal (z-score),[1],-0.124
same,glycan array binding signal (z-score),[2],-0.142
same,glycan array binding signal (z-score),[3],-0.152
same,glycan array binding signal (z-score),[4],-0.132
same,glycan array binding signal (z-score),[5],-0.131
same,glycan array binding signal (z-score),Gal(a1-3)Gal(b1-3)GlcNAc,-0.133
same,glycan array binding signal (z-score),[6],2.1
same,glycan array binding signal (z-score),[7],-0.056
same,glycan array binding signal (z-score),Gal(a1-6)Glc,-0.147
same,glycan array binding signal (z-score),[8],-0.135
same,glycan array binding signal (z-score),[9],-0.148
same,glycan array binding signal (z-score),[10],-0.144
same,glycan array binding signal (z-score),[11],-0.051
same,glycan array binding signal (z-score),[12],0.602
same,glycan array binding signal (z-score),[13],-0.143
same,glycan array binding signal (z-score),[14],1.71
same,glycan array binding signal (z-score),[15],3.12
same,glycan array binding signal (z-score),[16],-0.141
same,glycan array binding signal (z-score),[17],0.034
same,glycan array binding signal (z-score),[18],-0.104
same,glycan array binding signal (z-score),[19],-0.144
same,glycan array binding signal (z-score),[20],-0.201
same,glycan array binding signal (z-score),[21],-0.141
same,glycan array binding signal (z-score),GalNAc(b1-3)GalNAc,-0.153
same,glycan array binding signal (z-score),GalNAc(b1-4)Gal(b1-4)Glc,-0.129
same,glycan array binding signal (z-score),[22],-0.139
same,glycan array binding signal (z-score),Glc(b1-4)Glc,-0.152
same,glycan array binding signal (z-score),GlcA(b1-3)Gal,-0.148
same,glycan array binding signal (z-score),[23],-0.152
same,glycan array binding signal (z-score),[24],-0.076
same,glycan array binding signal (z-score),[25],-0.147
same,glycan array binding signal (z-score),[26],-0.122
same,glycan array binding signal (z-score),[27],-0.146
same,glycan array binding signal (z-score),[28],0.268
same,glycan array binding signal (z-score),[29],0.144
same,glycan array binding signal (z-score),[30],2.38
same,glycan array binding signal (z-score),[31],1.83
same,glycan array binding signal (z-score),Man(a1-3)[Man(a1-6)]Man,5.21
same,glycan array binding signal (z-score),[32],5.6
same,glycan array binding signal (z-score),[33],2.47
same,glycan array binding signal (z-score),[34],5.37
same,glycan array binding signal (z-score),[35],10.1
same,glycan array binding signal (z-score),[36],5.34
same,glycan array binding signal (z-score),Man(b1-4)GlcNAc,-0.151
same,glycan array binding signal (z-score),[37],-0.122
same,glycan array binding signal (z-score),[38],-0.153
same,glycan array binding signal (z-score),[39],-0.14
same,glycan array binding signal (z-score),[40],-0.124
same,glycan array binding signal (z-score),[41],-0.154
same,glycan array binding signal (z-score),[42],-0.151
same,glycan array binding signal (z-score),[43],-0.162
same,glycan array binding signal (z-score),[44],-0.158
same,glycan array binding signal (z-score),[45],-0.144
same,glycan array binding signal (z-score),[46],3.41
same,glycan array binding signal (z-score),[47],-0.156
same,glycan array binding signal (z-score),[48],-0.154
same,glycan array binding signal (z-score),[49],-0.146
